Results published in PubChem BioAssay.
The source made the active and inactive calls.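 How the source made its calls, unless noted: active means inhibition of the reporter signal at or above 50%; inactive means inhibition below 50%.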 Where a SMILES comes first, the peptide text is derived from it. The star is where a group is joined. Boc = CC(C)(C)OC(=O)*

How the values were obtained:
[1] = inhibitors of TNFa-induced NFkB p65 translocation, primary screen, imaging, HUVEC, MLSMR starter and 10KST1 sets (AID 438;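 active means inhibition above 20% together with a positive visual image hit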;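 further: compound added about 3h40 before a 20 min TNFalpha stimulation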;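 on inhibition: signal is the nuclear over cytoplasmic p65 intensity ratio per well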); conditions: HUVEC TNFa-induced p65 nuclear translocation; cell count: measured here: nuclei count (cytotoxicity indicator), at 2.08 µM; inhibition: at 2 µM, stronger effect = higher value, 0% TNFa-plus-vehicle, 100% no-TNFa wells
[2] = reduction of polyQ htt aggregates in cells – imaging, exon1htt(103Q)mCFP cells, high-content imaging, primary screen (AID 483;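 active means visual image review flags a hit and inhibition of aggregation exceeds 20%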;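 further: compound exposure lasted 3 days before fixation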;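 on nuclei count: percent of the per-plate median nuclei count of sample wells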); conditions: exon1htt(103Q)mCFP cell line, aggregate imaging, at 2 µM; inhibition of aggregation: stronger effect = higher value; nuclei count: measured here: cell count, toxicity
[3] = endothelial E-selectin expression blockers – imaging, HUVEC, immunofluorescence, MLSMR starter and 10KST1 sets, primary screen (AID 487;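 active means visually confirmed hit in the image check and inhibition above 20%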;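 on inhibition: signal is fraction of cell area covered by stained E-selectin grains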;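 on nuclei count: 100% = median nuclei count of all wells on the same plate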); conditions: HUVEC TNFalpha-induced E-selectin immunofluorescence imaging, at 2 µM; inhibition: stronger effect = higher value; nuclei count: measured here: cell number, toxicity
[4] = target: Voltage-gated potassium channel subunit beta-2 (Rattus norvegicus) (UniProt P62483); test: inhibitors of rat Kvbeta2 reductase activity – biochemical, NADPH fluorescence, primary screen (AID 622;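 active means fluorescence slope higher than the sample average by over 3 SD, cut at about -0.22 in these data, passing the limit was not always enough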;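 further: slope of raw intensity against log time taken from 70 to 1610 s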); conditions: recombinant KvBeta, 4-cyanobenzaldehyde reduction, at 10 µM, stronger effect = higher value
Voltage-gated potassium channel subunit beta-2 (Rattus norvegicus), sequence (P62483 whole entry, looked up): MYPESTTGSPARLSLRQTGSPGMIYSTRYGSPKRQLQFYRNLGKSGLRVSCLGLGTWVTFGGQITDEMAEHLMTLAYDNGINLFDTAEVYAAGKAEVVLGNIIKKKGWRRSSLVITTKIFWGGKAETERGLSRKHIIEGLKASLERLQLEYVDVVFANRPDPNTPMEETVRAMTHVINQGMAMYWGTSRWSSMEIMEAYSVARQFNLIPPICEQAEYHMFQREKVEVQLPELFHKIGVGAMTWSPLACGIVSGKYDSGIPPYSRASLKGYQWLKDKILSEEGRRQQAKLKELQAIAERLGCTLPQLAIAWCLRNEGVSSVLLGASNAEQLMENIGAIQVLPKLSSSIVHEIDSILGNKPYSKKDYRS

[5] = target: Voltage-gated potassium channel subunit beta-2 (Rattus norvegicus) (UniProt P62483); test: enhancers of rat Kvbeta2 NADPH turnover – biochemical, NADPH fluorescence, primary screen (AID 623;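 active means NADPH fluorescence slope more negative than the mean of all samples by about 3 SD, 99.7% confidence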;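 further: fluorescence intensity change per second fitted from 20 to 320 s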); conditions: Recombinant KvBeta, NADPH fluorescence decrease slope, 10 min; at 10 µM; stronger effect = lower value
[6] = target: Alpha-2C adrenergic receptor (Homo sapiens) (UniProt P18825); test: compounds altering alpha2C-coupled GIRK flux – cell-based, HEK293 alpha2C/GIRK1/2, thallium flux, primary screen (AID 624;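 active means fluorescence slope after compound addition differing from the mean of all screened samples at 99.7% confidence, in either direction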;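 further: slope of fluorescence ratio to pre-addition baseline per second over 15 to 24 s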); conditions: thallium flux BTC fluorescence, at 10 µM, actives lie on both sides
Alpha-2C adrenergic receptor (Homo sapiens), sequence (P18825 whole entry, looked up): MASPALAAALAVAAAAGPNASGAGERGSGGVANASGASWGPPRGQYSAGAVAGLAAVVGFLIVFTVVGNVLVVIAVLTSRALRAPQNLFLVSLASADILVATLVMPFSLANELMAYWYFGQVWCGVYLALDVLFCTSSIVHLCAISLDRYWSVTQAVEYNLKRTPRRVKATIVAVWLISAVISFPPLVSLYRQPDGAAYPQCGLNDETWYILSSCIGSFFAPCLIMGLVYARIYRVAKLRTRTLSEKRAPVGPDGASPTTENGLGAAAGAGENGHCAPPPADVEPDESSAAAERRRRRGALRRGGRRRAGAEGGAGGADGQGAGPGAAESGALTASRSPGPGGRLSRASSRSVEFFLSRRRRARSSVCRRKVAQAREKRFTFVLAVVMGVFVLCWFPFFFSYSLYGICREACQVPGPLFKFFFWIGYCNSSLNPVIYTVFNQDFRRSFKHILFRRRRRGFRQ

[7] = blockers of RIG-like receptor reporter activation – cell-based, Sendai virus stimulus, luciferase, 10K MLSCN set, TLR/RLR signaling modifier project, primary screen (AID 602276;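 active means inhibition at or above 50% at 10 µM; inactive means inhibition below 50%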;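 further: firefly luciferase from ISG56 promoter only with Renilla not read in this screen; 0% = Sendai virus plus DMSO and 100% = medium plus DMSO without virus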); conditions: HEK293 RL24 IRF3 luciferase reporter, at 10 µM, stronger effect = higher value
[8] = TLR3 IRF3 reporter activation blockers – cell-based, poly I:C stimulus, luciferase, 10K MLSCN set, primary screen (AID 602277); conditions: HEK293-TLR3 RL24 IRF3 luciferase reporter, at 10 µM, stronger effect = higher value

Structure (SMILES)	cell count [1]	inhibition [1]	inhibition of aggregation [2]	nuclei count [2]	inhibition [3]	nuclei count [3]	fluorescence slope [4]	NADPH fluorescence slope [5]	slope [6]	inhibition [7]	inhibition [8]
O=C(c1c(F)cccc1F)N(Cc1ccccn1)C1CCCC1	521	-11.2% (inactive)	24.2% (inactive)	110%	40.9% (inactive)	87.3%	-0.534 (inactive)	2e-06 (inactive)	0.00412 (inactive)	-7.47% (inactive)	-6.01% (inactive)
C=CCSC1=C(C#N)C(c2ccccc2)CC(=O)N1 (centres undefined)	486	-1.6% (inactive)	1.6% (inactive)	101%	-112% (inactive)	104%	-0.527 (inactive)	8.1e-07 (inactive)	0.00534 (inactive)	6.68% (inactive)	8.17% (inactive)
Cc1cccc(CN2CCC(CNC(=O)C3CCCN(S(=O)(=O)c4cnc[nH]4)C3)CC2)c1 (centres undefined)	706	-12.2% (inactive)	10.2% (inactive)	106%	-61.1% (inactive)	125%	-0.518 (inactive)	-3.2e-05 (inactive)	0.0058 (inactive)	18.8% (inactive)	27.2% (inactive)
CCC(C)C(NC(=O)OC(C)(C)C)C(=O)NC(CC(C)C)C(N)=O (stereo not drawn) (Boc-Ile-Leu-NH2; configuration not given here)	399	1.3% (inactive)	7.1% (inactive)	88.9%	56.6% (inactive)	89.8%	-0.516 (inactive)	-6.5e-05 (inactive)	0.00654 (inactive)	-6.01% (inactive)	10.9% (inactive)
CC(c1ccccc1)n1cnc2ccccc21 (centres undefined)	590	-2.5% (inactive)	17.1% (inactive)	94.1%	-48% (inactive)	148%	-0.364 (inactive)	-6.9e-05 (inactive)	0.00531 (inactive)	7.98% (inactive)	19% (inactive)
c1ccc(-c2noc(C3CCCCC3)n2)nc1	665	-44.9% (inactive)	-13.4% (inactive)	97.5%	-29.2% (inactive)	110%	-0.52 (inactive)	-2.4e-05 (inactive)	0.00485 (inactive)	-1.58% (inactive)	-68.3% (inactive)
O=C(Nc1cccc2ccccc12)c1cnccn1	419	11.7% (inactive)	5.1% (inactive)	96.9%	-180% (inactive)	117%	-0.52 (inactive)	-3.3e-05 (inactive)	0.00645 (inactive)	-180% (inactive)	99.3% (active)
Cc1ccc(-c2noc(-c3ccccc3C(=O)NCC3CCCO3)n2)cc1 (centres undefined)	763	2% (inactive)	-9% (inactive)	110%	8.3% (inactive)	106%	-0.442 (inactive)	5.9e-05 (inactive)	0.00648 (inactive)	-20% (inactive)	-30.1% (inactive)
CCCC(=O)Nc1ccccc1-c1nnn(CC(=O)Nc2ccc(OC)cc2)n1	674	21.5% (inactive)	-11.7% (inactive)	115%	-36.7% (inactive)	83.3%	-0.36 (inactive)	1e-05 (inactive)	0.0062 (inactive)	14.1% (inactive)	13.7% (inactive)
O=C(c1ccco1)N1CCN(C(=O)C2CC(c3ccc(F)cc3)=NO2)CC1 (centres undefined)	448	-12.3% (inactive)	-13.2% (inactive)	106%	-12.7% (inactive)	112%	-0.622 (inactive)	2.2e-07 (inactive)	0.00657 (inactive)	7.52% (inactive)	13.1% (inactive)
CCCOc1ccc(C2C(C(=O)OC)=CN(CCOC)C=C2C(=O)OC)cc1	356	-11.3% (inactive)	-4.7% (inactive)	116%	-128% (inactive)	111%	-0.251 (inactive)	1.3e-05 (inactive)	0.00618 (inactive)	15.3% (inactive)	27.8% (inactive)
CC(=O)N1CCN=C1SCc1ccc(Br)cc1	442	14.5% (inactive)	15.2% (inactive)	95.1%	39.5% (inactive)	98.6%	-0.632 (inactive)	-9.6e-06 (inactive)	0.00733 (inactive)	-0.301% (inactive)	22.3% (inactive)
O=c1ccc(S(=O)(=O)N2CCC(Cc3ccccc3)CC2)c[nH]1	451	0% (inactive)	-8.8% (inactive)	103%	-15.8% (inactive)	111%	-0.369 (inactive)	-5e-05 (inactive)	0.00726 (inactive)	11.4% (inactive)	31.9% (inactive)
CCOC(=O)C(CC)n1nc(C)n2c(cc3sccc32)c1=O (centres undefined)	526	7.7% (inactive)	14.3% (inactive)	110%	-25.8% (inactive)	122%	-0.567 (inactive)	-3.4e-05 (inactive)	0.0065 (inactive)	10.8% (inactive)	19.7% (inactive)
Cc1ccccc1-n1c(SCc2c(C)noc2C)nnc1-c1ccncc1	741	-2.4% (inactive)	-10.7% (inactive)	103%	-87% (inactive)	115%	-0.304 (inactive)	-5.4e-05 (inactive)	0.00424 (inactive)	6.71% (inactive)	30.2% (inactive)
CCC(C)NC(=O)C1c2cc(OC)c(OC)cc2C(=O)N(C)C1c1ccc(OC)cc1 (centres undefined)	455	-0.3% (inactive)	7.3% (inactive)	100%	43.7% (inactive)	52.6%	-0.539 (inactive)	-8.1e-06 (inactive)	0.00537 (inactive)	-0.973% (inactive)	2.51% (inactive)
CC1(C)NC(=O)N(CN2C(=O)NC(C)(C)C2=O)C1=O	579	-7.9% (inactive)	-22.5% (inactive)	114%	28.8% (inactive)	110%	-0.415 (inactive)	-3.4e-05 (inactive)	0.00531 (inactive)	7.1% (inactive)	9.34% (inactive)
CCOC(=O)C1CCN(C(=O)CCCCn2c(=O)[nH]c3ccccc3c2=O)CC1	517	-8.6% (inactive)	-27.5% (inactive)	100%	-54.8% (inactive)	126%	-0.563 (inactive)	3.1e-05 (inactive)	0.00611 (inactive)	0.817% (inactive)	-29.5% (inactive)
Nc1ccc(C(=O)OCCCc2nc3ccccc3[nH]2)cc1	366	-2.2% (inactive)	10.5% (inactive)	95.7%	9% (inactive)	92.5%	-0.589 (inactive)	-5.8e-05 (inactive)	0.00614 (inactive)	-17.1% (inactive)	-17.7% (inactive)
